# Source: the supplement of paper PMC3334620
# Over roughly 33,000 sequences, “E-score (-0.5 to 0.5)” has its median near -0.021; the highest 2% begin near 0.32. This is one part of a sample in which the highest values are shown more often than they occur.
# Molecular target: T1, Zap1 (UniProt P47043)
# T1 sequence: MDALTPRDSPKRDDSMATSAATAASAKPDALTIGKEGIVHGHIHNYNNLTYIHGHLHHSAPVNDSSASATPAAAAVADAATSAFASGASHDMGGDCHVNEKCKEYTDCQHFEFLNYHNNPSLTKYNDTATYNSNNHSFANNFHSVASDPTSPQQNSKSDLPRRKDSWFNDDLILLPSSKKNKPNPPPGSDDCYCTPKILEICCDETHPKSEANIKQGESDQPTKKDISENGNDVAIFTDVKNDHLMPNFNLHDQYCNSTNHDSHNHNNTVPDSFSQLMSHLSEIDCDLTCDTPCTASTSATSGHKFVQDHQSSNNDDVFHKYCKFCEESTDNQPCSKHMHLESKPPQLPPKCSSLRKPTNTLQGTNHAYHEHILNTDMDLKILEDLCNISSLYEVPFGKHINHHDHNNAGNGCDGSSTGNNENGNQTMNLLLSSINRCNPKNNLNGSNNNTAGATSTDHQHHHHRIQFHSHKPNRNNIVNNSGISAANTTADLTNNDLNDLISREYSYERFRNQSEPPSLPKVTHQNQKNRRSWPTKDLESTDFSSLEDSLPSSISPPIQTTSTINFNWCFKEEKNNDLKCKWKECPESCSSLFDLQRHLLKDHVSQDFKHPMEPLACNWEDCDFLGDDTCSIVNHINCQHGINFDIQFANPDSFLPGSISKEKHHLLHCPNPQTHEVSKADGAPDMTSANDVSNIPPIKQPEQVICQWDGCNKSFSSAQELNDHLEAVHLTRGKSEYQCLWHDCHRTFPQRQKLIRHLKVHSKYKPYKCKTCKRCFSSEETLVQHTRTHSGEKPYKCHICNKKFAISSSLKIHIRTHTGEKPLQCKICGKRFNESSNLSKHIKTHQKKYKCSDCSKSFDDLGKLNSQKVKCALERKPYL
# Assay: PBM E-score (8-mer binding enrichment) (E-score (-0.5 to 0.5)); higher = stronger / more preferred TF binding
# Settings: protein concentration: 200 nM; construct: GST-full length
# Protocol: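 Universal 'all 10-mer' protein binding microarrays (Agilent AMADID 015681) probed with GST-tagged S. cerevisiae TFs (full-length or DBD) made by in vitro transcription/translation (PURExpress), about 100-200 nM. Bound TF was detected with fluorescent anti-GST. Each ungapped 8-mer (which stands for itself and its reverse complement) is scored by the PBM enrichment score (E-score), a modified Wilcoxon-Mann-Whitney statistic from -0.5 to +0.5, computed with the Universal PBM Analysis Suite. Scale: above 0.35 generally sequence-specific binding.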
row,Sequence,PBM E-score
1,GAAGGTCA,0.232
2,ACCAGCGG,0.0819
3,GAACCCGA,0.0725
4,ACCCCTGC,0.167
5,GGGGTTCA,0.0745
6,CCTTAAGA,0.155
7,ATGACCTG,0.303
8,AAATCTTG,0.0159
9,TGGTTACA,0.395
10,CATAGATG,-0.173
11,GATACTCA,-0.029
12,TCTACACA,0.0487
13,ACCAGCAA,0.26
14,ATGGTCAC,0.312
15,CCGGTGCG,0.0015
16,ACCCTACG,0.361
17,GATGGGCC,-0.145
18,AAGGGTTG,0.441
19,TCCCATAA,0.182
20,ACTAAAGA,0.00061
21,CGGTCATC,0.131
22,TAAGGTGA,0.155
23,GTAACCTA,0.458
24,GGGGTATA,0.182
25,CGAGGTTC,0.22

row,Sequence,PBM E-score
1,CTACCCCC,-0.295
2,AACAGCAA,-0.0172
3,CAACTAAG,-0.00117
4,AAGGGGGT,-0.271
5,AACCTTAG,0.324
6,GCCGGTCA,0.0353
7,CCGTCCCA,-0.0821
8,GGGTTACC,0.463
9,CAAGGGTA,0.398
10,CCCTTAAC,0.0959
11,GCGTAACA,-0.135
12,CAGGGGAG,-0.0274
13,AAGTTATC,0.0532
14,CATGGTTC,0.132
15,AAACCTAT,0.164
16,AAAACCGT,0.173
17,AACAGGGT,0.348
18,ACCCTAGA,0.359
19,AGTAACCG,0.355
20,GCTAACCC,0.32
21,ACCTCGTC,0.0929
22,CGGTTAAA,0.328
23,AACCTATA,0.374
24,ACGTAAGC,-0.186
25,AGAGTCAT,-0.0584

row,Sequence,PBM E-score
1,ATTAACAC,0.172
2,AGGCCACT,-0.13
3,ATGTCGCG,0.0309
4,GGAGGGGA,-0.0565
5,CCGGGTCA,0.316
6,ACTGTGGG,-0.145
7,AGGGTAGG,0.32
8,CACCTCTG,-0.0642
9,ACCGCAAG,0.153
10,CAGCCCAC,-0.113
11,ACGTCACC,0.0378
12,ATTGCGAA,-0.0714
13,CGACAGCG,-0.154
14,AGTGCAAC,0.0909
15,GACTGTAC,-0.147
16,CATGACCA,0.284
17,ACCCCTGA,0.28
18,ATCCTTGG,-0.139
19,CCCCTCGG,0.34
20,CGCTTAGC,-0.239
21,CGGGGGTC,-0.0576
22,CACTGGCG,-0.0169
23,ACAACCCC,0.321
24,ATCTTTAA,0.206
25,AGCCACCC,-0.108

row,Sequence,PBM E-score
1,CTGACCTC,0.194
2,CTTAACAC,0.0174
3,GCCGGTGA,0.0983
4,GGCCTCTA,0.0229
5,CGCCACTC,-0.113
6,GCATCTTA,-0.0867
7,ACGGGGTC,0.218
8,AAAAGGTT,0.444
9,AGGTCGTA,0.189
10,CCAGGGAC,-0.163
11,AGACCGGG,0.0501
12,AGGTACTA,0.29
13,ACCTTTGG,0.236
14,CAAACCTA,0.166
15,GGCAACCA,0.116
16,AAGGGTGA,0.293
17,CGTCGAGC,-0.244
18,ACTATAGG,0.0613
19,GACCTTCA,0.0992
20,AACCCCGA,0.266
21,TACCGATA,0.102
22,GAAGATGA,0.0533
23,CTTGACCA,0.147
24,AGGTAACG,0.19
25,ATGGTACC,0.392

row,Sequence,PBM E-score
1,AGAGCAAT,-0.181
2,CGTGGAGA,-0.239
3,CTCCTTCA,-0.168
4,CCAACCCG,0.148
5,CTGGGTAA,0.185
6,CTGAAGTA,0.0214
7,AGTTAAGA,0.00562
8,GTGGTTAA,0.406
9,GGTGATGA,0.338
10,CAACCTTA,0.286
11,CACCCTCG,0.234
12,ACTACCCT,0.445
13,AAGGAGGA,-0.291
14,CTCCTGTA,-0.0674
15,CTAACCGC,0.223
16,GATGACCA,0.129
17,GTGCGCCA,-0.175
18,GGATAGAA,0.0515
19,AAATACCA,0.129
20,ATAACATA,0.146
21,AGGTTAAA,0.376
22,GGCAACCC,0.358
23,GCCCACCC,0.335
24,ATCCTTTG,0.161
25,GCGTAACC,0.446

row,Sequence,PBM E-score
1,AGAACCAC,0.285
2,CGAGGGTC,0.245
3,CTTTTAAC,0.0885
4,ATGGGTTG,0.234
5,ACCTAGGC,-0.26
6,GGGACCCA,0.198
7,ATACCCGC,0.314
8,TAACCGCA,0.426
9,ACCTCTAC,0.259
10,AGCAGAAT,0.0481
11,CTGACCCC,0.12
12,GGAACCGA,-0.0122
13,AGTTACCA,0.263
14,GGGTACCC,0.469
15,GGTTAACA,0.32
16,ACCCCTAG,0.341
17,AACCTTAT,0.312
18,GCAGGTCA,0.194
19,CTAATGGC,0.134
20,GATCATTA,0.0548
21,AGCTCTTG,-0.246
22,AAAAGGGT,0.386
23,GCTATCGA,-0.0297
24,AGTTAACC,0.289
25,AGGGAGAA,-0.148

row,Sequence,PBM E-score
1,CATGACCG,0.177
2,AACCCCTG,0.347
3,GGTTATTA,0.438
4,ACGGGTCG,0.116
5,CGTTACCA,0.31
6,ACAACCGA,0.234
7,GGGGTACC,0.424
8,CACCCAAA,0.255
9,GAGGGGTA,0.245
10,TGACACCA,-0.0107
11,GACGGTTA,0.305
12,ACGGATGG,-0.0981
13,GCGTACCA,0.0288
14,AGAGGTCG,0.304
15,ACCGGTTG,0.119
16,AAGGTTCA,0.054
17,CGGGACAA,-0.0695
18,CTGTTACA,0.0543
19,CCCAACCC,0.163
20,CCTGCTCG,-0.0742
21,GGTAACAA,0.38
22,AAGATGCA,0.0988
23,GGGTACAA,0.345
24,AGCCTGAG,-0.0458
25,CAGAGATC,-0.134

row,Sequence,PBM E-score
1,ACGGGTCA,0.223
2,CTACCTTA,0.327
3,ACCCTTCC,0.281
4,ACCCACAA,0.353
5,GCGGTAGC,0.0107
6,AGGGTTAG,0.431
7,ACTACCCG,0.261
8,CCCAACCA,0.123
9,ACTAACCT,0.318
10,AAAAACCC,0.196
11,CTACCTGA,0.00976
12,AAGTTATG,0.181
13,AGTAACTA,0.219
14,ACCCTACT,0.329
15,CAAGGGCC,0.0489
16,CGTACCAC,0.0803
17,CATCGTTC,-0.015
18,AATTAATT,0.0914
19,AAGTACCC,0.34
20,TACCCTCA,0.312
21,TACAACCA,0.319
22,ACCATAAT,0.255
23,TCGGTTAA,0.274
24,AGCCCTAA,-0.00909
25,AACGCTGG,-0.174

row,Sequence,PBM E-score
1,GGCGTACC,0.0458
2,CTTCAAAA,0.0592
3,ACCTGACT,0.143
4,GAGTACAC,-0.0741
5,CCAATTAC,0.103
6,AGTGCCCC,-0.156
7,ACCCTAGC,0.247
8,CCCTACAC,0.0286
9,AGCGTAAC,0.199
10,AGTGTCGA,0.127
11,CCTCGAGG,0.331
12,AGGTGACA,0.0888
13,ACTTTAGC,-0.16
14,CTCTCACC,0.0392
15,ATAGTTGG,-0.0799
16,AACCCGGT,0.249
17,ACCAGGGA,-0.00163
18,GGTTACGA,0.465
19,GCGCTATA,-0.105
20,CACTACGC,-0.163
